# Results with a measured potency or affinity are listed apart.
# Tests used:
# Staphylococcus aureus = conditions: Concentration 32 ug.mL-1;; ASSAY_TEST Inhibition of Bacterial Growth; detection method Absorption (OD600); MEDIA CAMHB; plate type 384well; NBS; CORNING #3640; time 18 hr
# Escherichia coli = conditions: Concentration 32 ug.mL-1;; ASSAY_TEST Inhibition of Bacterial Growth; detection method Absorption (OD600); MEDIA CAMHB; plate type 384well; NBS; CORNING #3640; time 18 hr
smiles,measurement,setting,value
Cc1nnc2c(=O)n(CC(=O)Nc3ccccc3F)c3ccccc3n12,Inhibition,Staphylococcus aureus,-11.2%
same,Inhibition,Escherichia coli,1.77%
O=C(Cn1nc2ccc(-c3ccc(Cl)cc3)nn2c1=O)N1CCN(c2ccccc2F)CC1,Inhibition,Staphylococcus aureus,9.33%
same,Inhibition,Escherichia coli,-0.1%
COc1cccc(CN(c2ccc(F)cc2)S(=O)(=O)c2cccn3cnnc23)c1,Inhibition,Staphylococcus aureus,-5.01%
same,Inhibition,Escherichia coli,-3.63%
O=C(Cn1nc2c3cc(-c4ccc(Cl)cc4)nn3ccn2c1=O)Nc1ccc2c(c1)OCCO2,Inhibition,Staphylococcus aureus,-0.49%
same,Inhibition,Escherichia coli,-1.57%
CCc1nnc2c(S(=O)(=O)N(Cc3cccc(OC)c3)c3ccccc3)cccn12,Inhibition,Staphylococcus aureus,13.09%
same,Inhibition,Escherichia coli,-2.65%
CCc1ccc(N(Cc2ccccc2C)S(=O)(=O)c2cccn3c(C)nnc23)cc1,Inhibition,Staphylococcus aureus,9.52%
same,Inhibition,Escherichia coli,-5.19%
CCCCOc1ccc(-c2cc3c4nnc(SCC(=O)Nc5ccc(CC)cc5)n4ccn3n2)cc1,Inhibition,Staphylococcus aureus,-9.56%
same,Inhibition,Escherichia coli,-11.54%
O=C(Cn1nc2c3c4c(sc3ncn2c1=O)CCCC4)NCc1ccccc1Cl,Inhibition,Staphylococcus aureus,-19.92%
same,Inhibition,Escherichia coli,0.09%
O=C(Cn1nc2c3sc(N4CCCC4)nc3ncn2c1=O)Nc1ccc(C(F)(F)F)cc1,Inhibition,Staphylococcus aureus,13.19%
same,Inhibition,Escherichia coli,-0.19%
CC(C)(C)OC(=O)N1CCC(NC(=O)CCc2nnc3ccc(-c4ccccc4)nn23)CC1,Inhibition,Staphylococcus aureus,1.31%
same,Inhibition,Escherichia coli,-5.19%
CCc1ccccc1Sc1nccn2c(=O)n(CC(=O)Nc3ccc(Br)cc3)nc12,Inhibition,Staphylococcus aureus,-9.89%
same,Inhibition,Escherichia coli,1.96%
O=S(=O)(c1ccc2nncn2c1)N(Cc1ccc(Cl)cc1)c1ccc2c(c1)OCO2,Inhibition,Staphylococcus aureus,11.62%
same,Inhibition,Escherichia coli,-6.36%
Cn1c(=O)c2ccc(C(=O)NC3CCCC3)cc2n2c(SCc3c(F)cccc3Cl)nnc12,Inhibition,Staphylococcus aureus,12.53%
same,Inhibition,Escherichia coli,0.61%
O=C(Cn1nc2ccc(SCc3ccc(Cl)cc3)nn2c1=O)Nc1ccc2c(c1)CCC2,Inhibition,Staphylococcus aureus,2.54%
same,Inhibition,Escherichia coli,-5.73%
COC(=O)c1ccc(NC(=O)Cn2nc3c(N4CCOCC4)nccn3c2=O)cc1,Inhibition,Staphylococcus aureus,12.61%
same,Inhibition,Escherichia coli,0.79%
O=C(CCc1nnc2c(N3CCCCC3)nc3ccccc3n12)NCCc1ccc(Cl)cc1,Inhibition,Staphylococcus aureus,11.18%
same,Inhibition,Escherichia coli,0.17%

# — ChEMBL document CHEMBL4513146, “CO-ADD screening of Karazin Kharkiv National University (Ukraine) compounds”
